According to PubChem BioAssay (NCATS):
Results filed as inconclusive are left out. Calls of active or inactive are those of the source. The call rests on the fitted dose curve; in most records, active means well fitted curve in the direction sought with a large enough effect; inconclusive means small, poorly fitted or top-dose-only effect, or another doubt; inactive means no such curve, though single readings can be large; an effect the other way counts as inactive or inconclusive.

How the values were obtained:
[1] = Quantitative High-Throughput drug screen in 47 multiple myeloma cell lines against the NCATS MIPE library collection: NCIH929_DSMZ cell viability assay (AID 1918978); further: nearly all actives have a fitted effect of over 35% in size
How it was run: (§1)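 500 cells/well; MIPE 4.0 drugs pin-transferred; 48 h, 37C, 5% CO2. CellTiter-Glo, 5 min RT, luminescence. Controls: DMSO 100%, media 0%.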

[2] = Quantitative High-Throughput drug screen in 47 multiple myeloma cell lines against the NCATS MIPE library collection: OCIMY1_PLB cell viability assay (AID 1918979); further: nearly all actives have a fitted effect of over 35% in size;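 on viability: 100% = DMSO-only wells and 0% = cell-free media-only wells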
How it was run: as §1

[3] = Quantitative High-Throughput drug screen in 47 multiple myeloma cell lines against the NCATS MIPE library collection: MM1S_ATCC cell viability assay (AID 1918980); further: nearly all actives have a fitted effect of over 45% in size
How it was run: as §1

[4] = Quantitative High-Throughput drug screen in 47 multiple myeloma cell lines against the NCATS MIPE library collection: MM1R_ATCC cell viability assay (AID 1918981); further: nearly all actives have a fitted effect of over 35% in size
How it was run: as §1

[5] = Quantitative High-Throughput drug screen in 47 multiple myeloma cell lines against the NCATS MIPE library collection: LP1_DSMZ cell viability assay (AID 1918982); further: nearly all actives have a fitted effect of over 35% in size
How it was run: as §1

[6] = Quantitative High-Throughput drug screen in 47 multiple myeloma cell lines against the NCATS MIPE library collection: KMS28PE_JCRB cell viability assay (AID 1918983); further: nearly all actives have a fitted effect of over 35% in size
How it was run: as §1

[7] = Quantitative High-Throughput drug screen in 47 multiple myeloma cell lines against the NCATS MIPE library collection: L363_DSMZ cell viability assay (AID 1918984); further: nearly all actives have a fitted effect of over 40% in size
How it was run: as §1

[8] = Quantitative High-Throughput drug screen in 47 multiple myeloma cell lines against the NCATS MIPE library collection: KMS34_JCRB cell viability assay (AID 1918985); further: nearly all actives have a fitted effect of over 40% in size
How it was run: as §1

[9] = Quantitative High-Throughput drug screen in 47 multiple myeloma cell lines against the NCATS MIPE library collection: OCIMY7_PLB cell viability assay (AID 1918987); conditions: OCI-MY7 myeloma viability, CellTiter-Glo ATP, 48 h; viability (% of DMSO): at 45.8 µM (top of the series); further: nearly all actives have a fitted effect of over 65% in size
How it was run: as §1

[10] = Quantitative High-Throughput drug screen in 47 multiple myeloma cell lines against the NCATS MIPE library collection: OCIMY5_PLB cell viability assay (AID 1918988); further: nearly all actives have a fitted effect of over 65% in size
How it was run: as §1

[11] = Quantitative High-Throughput drug screen in 47 multiple myeloma cell lines against the NCATS MIPE library collection: OPM1_PLB cell viability assay (AID 1918989); further: nearly all actives have a fitted effect of over 40% in size
How it was run: as §1

[12] = Quantitative High-Throughput drug screen in 47 multiple myeloma cell lines against the NCATS MIPE library collection: SKMM1_PLB cell viability assay (AID 1919863); conditions: SKMM1 myeloma viability, CellTiter-Glo ATP, 48 h; viability: stronger effect = lower value; further: nearly all actives have a fitted effect of over 35% in size
How it was run: as §1

[13] = Quantitative High-Throughput drug screen in 47 multiple myeloma cell lines against the NCATS MIPE library collection: U266_ATCC cell viability assay (AID 1919864); further: nearly all actives have a fitted effect of over 35% in size
How it was run: as §1

[14] = Quantitative High-Throughput drug screen in 47 multiple myeloma cell lines against the NCATS MIPE library collection: XG6_PLB cell viability assay (AID 1919865); further: nearly all actives have a fitted effect of over 40% in size
How it was run: as §1

[15] = Quantitative High-Throughput drug screen in 47 multiple myeloma cell lines against the NCATS MIPE library collection: XG1_PLB cell viability assay (AID 1919866); further: nearly all actives have a fitted effect of over 35% in size
How it was run: as §1

[16] = Quantitative High-Throughput drug screen in 47 multiple myeloma cell lines against the NCATS MIPE library collection: UTMC2_PLB cell viability assay (AID 1919868); conditions: CellTiter-Glo ATP luminescence, 48 h; viability (% of DMSO control): at 45.8 µM (top of the series); further: nearly all actives have a fitted effect of over 55% in size;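 on viability (% of DMSO control): 100% = DMSO-only wells and 0% = media-only wells without cells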
How it was run: as §1

[17] = Quantitative High-Throughput drug screen in 47 multiple myeloma cell lines against the NCATS MIPE library collection: PE2_PLB cell viability assay (AID 1919869); further: nearly all actives have a fitted effect of over 35% in size
How it was run: as §1

[18] = Quantitative High-Throughput drug screen in 47 multiple myeloma cell lines against the NCATS MIPE library collection: PCM6_Riken cell viability assay (AID 1919870); further: nearly all actives have a fitted effect of over 30% in size
How it was run: as §1

[19] = Quantitative High-Throughput drug screen in 47 multiple myeloma cell lines against the NCATS MIPE library collection: RPMI8226_ATCC cell viability assay (AID 1919871); further: nearly all actives have a fitted effect of over 30% in size
How it was run: as §1

[20] = Quantitative High-Throughput drug screen in 47 multiple myeloma cell lines against the NCATS MIPE library collection: VP6_DJ cell viability assay (AID 1919867); further: nearly all actives have a fitted effect of over 40% in size
How it was run: as §1
Potency means the concentration at half of the fitted maximal effect.

O=C1C(Cl)=C(NCCN2CCOCC2)C(=O)c2ncccc21
active: Potency [1] 7.43 µM | Potency [2] 6.62 µM | Potency [3] 3.32 µM | Potency [4] 3.32 µM | Potency [5] 8.33 µM | Potency [6] 4.18 µM | Potency [7] 3.72 µM | Potency [8] 4.18 µM | Potency [9] 3.32 µM | Potency [10] 2.35 µM | Potency [11] 7.43 µM | Potency [12] 4.18 µM | Potency [13] 5.9 µM | Potency [14] 7.43 µM | Potency [15] 6.62 µM | Potency [16] 8.33 µM | Potency [17] 2.35 µM | Potency [18] 8.33 µM

C[C@@H]1CCN(C(=O)CC#N)C[C@H]1N(C)c1ncnc2[nH]ccc12
inactive: Potency [1] | Potency [2] | Potency [4] | Potency [5] | Potency [6] | Potency [11] | Potency [16] | Potency [18]
active: Potency [3] 2.64 µM | Potency [10] 13.2 µM

CC(C)=CC[C@@H](O)C1=CC(=O)c2c(O)ccc(O)c2C1=O
active: Potency [1] 0.264 µM | Potency [2] 1.18 µM | Potency [3] 0.662 µM | Potency [4] 0.264 µM | Potency [5] 3.32 µM | Potency [6] 1.05 µM | Potency [10] 0.469 µM | Potency [11] 16.6 µM | Potency [12] 1.05 µM | Potency [13] 0.469 µM | Potency [14] 0.469 µM | Potency [15] 0.418 µM | Potency [16] 13.2 µM | Potency [17] 0.264 µM | Potency [19] 1.87 µM

O=C(CCCCCCC(=O)Nc1ccccc1)NO
active: Potency [1] 2.64 µM | Potency [2] 5.9 µM | Potency [3] 2.96 µM | Potency [4] 2.09 µM | Potency [6] 3.72 µM | Potency [7] 1.87 µM | Potency [9] 2.35 µM | Potency [10] 2.64 µM | Potency [12] 3.72 µM | Potency [13] 5.9 µM | Potency [15] 2.96 µM | Potency [20] 0.833 µM | Potency [16] 0.662 µM | Potency [17] 3.32 µM | Potency [18] 3.32 µM | Potency [19] 4.69 µM

CC(C)(C(=O)NCC(F)(F)C(F)(F)F)C(=O)N[C@@H]1C(=O)Nc2ccccc2-c2ccccc21
active: Potency [1] 16.6 µM | Potency [3] 13.2 µM | Potency [7] 3.72 µM | Potency [14] 16.6 µM | Potency [15] 10.5 µM | Potency [17] 18.7 µM | Potency [18] 3.32 µM
inactive: Potency [2] | Potency [5] | Potency [6] | Potency [8] | Potency [10] | viability [12] 128% | Potency [19]
